A number with no mark means an inactive call. Records with an inconclusive call do not appear. Active and inactive are the calls of the source. Unless noted, calls follow the shape of the full dose curve.

Results on seven molecules are retold here after PubChem BioAssay (Tox21).

A short description of assay [1]: Nuclear factor erythroid 2-related factor 2/antioxidant responsive element (Nrf2/ARE) small molecule agonists: qHTS cell viability counter screen in human keratinocytes (AID 1919968; active = well fitted curve in the direction sought with a large enough effect in the repeat runs; an effect the other way counts as inactive or inconclusive; also: nearly all actives have a fitted effect of over 55% in size; also: potency is read from the fitted curve at half-maximal effect). An outline of the steps:
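Stably transfected HaCaT (KeratinoSens), 1,500/well. Test agents in DMSO were applied for 23 h, 37 C/5% CO2. CellTiter-Fluor was incubated 1 h before the fluorescence read.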
Background: Quantitative high-throughput screening tests each substance at several concentrations.

The nature of assay [2]: Nuclear factor erythroid 2-related factor 2/antioxidant responsive element (Nrf2/ARE) small molecule agonists: luciferase reporter gene qHTS assay in human keratinocytes (AID 1919969). Also: nearly all actives have a fitted effect of over 35% in size. Also: potency is read from the fitted curve at half-maximal effect. For orientation: In a reporter assay the amount or activity of a reporter protein is the signal.
The target in assay [3] is KiSS-1 receptor (Homo sapiens) (UniProt Q969F8). Description: Human kisspeptin (KISS1R) small molecule agonists, calcium flux assay in KISS1R-HEK293 cells (AID 1920064; active = well fitted curve in the direction sought with a large enough effect in the repeat runs; an effect the other way counts as inactive or inconclusive). The method, boiled down:
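After overnight (18 h) culture at 37 C/5% CO2, human KISS1R-HEK293 cells received calcium dye for 1 h, then test compound; emission at 540 nm (excitation 480 nm) was tracked for 3 min.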

Assay [4] can be described thus: G protein-coupled receptor (GPCR) small molecule agonists, calcium flux assay: HEK293 wild type cell line counter screen (AID 1920065). The method, boiled down:
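Following 18 h incubation at 37 C/5% CO2, plates got calcium dye for 1 h; compounds, ATP or DMSO were then pinned in and fluorescence followed kinetically (480/540 nm).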
In general terms: A change in cytosolic calcium serves as a functional read-out for many receptors and channels.

Assay [5] is described as follows: p53 small molecule agonists, cell-based qHTS assay with rat liver microsomes (AID 1963578). The method, boiled down: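 Agonist mode in p53RE-bla reporter cells, with compounds co-incubated 16 h at 37 C alongside 0.5 mg/mL rat liver microsomes and 0.5 mg/mL NADPH (final), followed by a 2 h LiveBLAzer detection step.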
Assay [6] in a line: p53 small molecule agonists, cell-based qHTS assay with human liver microsomes: qHTS cell viability counter screen (AID 1963579). Also: nearly all actives have a fitted effect of over 45% in size. An outline of the steps:
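Metabolically activated exposure: compounds, human liver microsomes and NADPH (0.5 mg/mL final apiece) were added to p53RE-bla cells seeded 5 h earlier, left 16 h at 37 C, and then assessed for viability by CellTiter-Glo luminescence.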

The nature of assay [7]: p53 small molecule agonists, cell-based qHTS assay with rat liver microsomes: qHTS cell viability counter screen (AID 1963580). Also: nearly all actives have a fitted effect of over 45% in size. An outline of the steps:
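Rat liver microsome (0.5 mg/mL final) and NADPH (0.5 mg/mL final) co-incubation with compounds for 16 h at 37 C on HCT-116 p53RE-bla cells; cytotoxicity taken from intracellular ATP luminescence.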

Assay [8] deals with 5-hydroxytryptamine receptor 2A (Homo sapiens) (UniProt P28223). Description: 5-hydroxytryptamine receptor 2A (HTR2A) small molecule antagonists, cell-based qHTS assay (AID 1963586). Also: nearly all actives have a fitted effect of over 45% in size. Also: potency is read from the fitted curve at half-maximal effect. An outline of the steps:
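CHO cells stably expressing human HTR2A were plated for 18 h at 37 C, then loaded with calcium dye for 1 h. Compounds were preincubated 5 min at room temperature before DOI (4 nM solution) was added. Kinetic fluorescence was read for 3 min.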

The target is the same in assay [9]. As to the kind of experiment: 5-hydroxytryptamine receptor 2A (HTR2A) small molecule agonists, cell-based qHTS assay (AID 1963587). Also: nearly all actives have a fitted effect of over 30% in size. Also: potency is read from the fitted curve at half-maximal effect. The method, boiled down: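 Kinetic calcium-flux fluorescence (2 min, 1 sec intervals) after compound addition in agonist mode. HTR2A-CHO cells were cultured 18 h, then dye-loaded 1 h at 37 C.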
In assay [10] the target is Muscarinic acetylcholine receptor M1 (Homo sapiens) (UniProt P11229). Description: Cholinergic receptor muscarinic 1 (CHRM1) small molecule antagonists, cell-based qHTS assay (AID 1963588). Also: nearly all actives have a fitted effect of over 40% in size. The method, boiled down: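 Compounds were tested at 15 concentrations in three independent runs. Dye-loaded CHRM1-CHO cells were exposed 5 min at room temperature before stimulation by acetylcholine added at 50nM. Intracellular calcium was read kinetically on FDSS for 3 min.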

For assay [11] the target is unchanged. As to the kind of experiment: Cholinergic receptor muscarinic 1 (CHRM1) small molecule agonists, cell-based qHTS assay (AID 1963589). Also: nearly all actives have a fitted effect of over 35% in size. The method, boiled down: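 Kinetic fluorescence (1 s intervals) of calcium-sensitive dye in human M1 CHO cells after compound addition; cells pre-incubated 18 h at 37 C/5% CO2 and dye-loaded 1 h.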
Assay [12] addresses Beta-2 adrenergic receptor (Homo sapiens) (UniProt P07550). As to the kind of experiment: Adrenergic beta2 receptor (ADRB2) small molecule antagonists, cell-based qHTS assay (AID 1963592). Also: nearly all actives have a fitted effect of over 50% in size. Also: potency is read from the fitted curve at half-maximal effect. The method, boiled down:
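Assay format: CHO-ADRB2 cells, 18-20hr seeding at 37C/5% CO2, then compound plus 1nM isoproterenol agonist mix for 0.5hr RT. Homogeneous time-resolved fluorescence cAMP detection after 1hr, expressed as 665/615 nm ratio.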

For assay [13], the target named is D(2) dopamine receptor (Homo sapiens) (UniProt P14416). As to the kind of experiment: Dopamine D2 receptor (DRD2) small molecule agonists, cell-based qHTS assay (AID 1963594). Also: nearly all actives have a fitted effect of over 35% in size. An outline of the steps: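 cAMP accumulation in DRD2-HEK293 cells measured by HTRF after 1 h detection; compounds added 10 min before NKH477 (200nM […]) forskolin-analogue stimulation, 30 min at room temperature, with Ro20-1724 present at 0.1 mM final.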

Assay [14] has the same target. Description: Dopamine D2 receptor (DRD2) small molecule antagonists, cell-based qHTS assay (AID 1963595; active = well fitted inhibition curve with a large enough effect in the signal ratio in the repeat runs, with a control signal flat; the % refers to the signal ratio). An outline of the steps: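 HEK293 cells stably expressing DRD2, preincubated with 0.1 mM Ro20-1724 and compounds 10 min, were stimulated with 200 nM NKH477 plus 12 nM quinpirole for 30 min at room temperature; cAMP measured by HTRF (665/620 nm).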
Assay [15] concerns the target Gonadotropin-releasing hormone receptor (Homo sapiens) (UniProt P30968). Description: Human gonadotropin-releasing hormone receptor (GnRHR) small molecule agonists, calcium flux assay in GnRHR-HEK293 cells (AID 1920063). Also: nearly all actives have a fitted effect of over 35% in size. An outline of the steps:
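Stable human GnRHR HEK293 line. 18 h plating, then calcium dye for 1 h at 37 C. Agonist-mode compound addition from DMSO stocks; fluorescence monitored 3 min.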

A short description of assay [16]: p53 small molecule agonists, cell-based qHTS assay: qHTS cell viability counter screen (AID 1963581). Also: nearly all actives have a fitted effect of over 45% in size. An outline of the steps: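 qHTS counter screen: 16 h compound exposure at 37 C of p53RE-bla HCT-116 cells (4,000 per well, seeded 5 h prior), cell viability by ATP luminescence.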
Assay [17] is described as follows: cAMP Responsive Elements (CRE) small molecule agonists, cell-based qHTS assay (AID 1963590). An outline of the steps: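 Test agents in DMSO were incubated 3 h at 37 C/5% CO2 with CRE-bla HEK 293T cells seeded 18 h earlier; LiveBLAzer B/G FRET substrate was added and read after 2 h at room temperature.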
A short description of assay [18]: cAMP Responsive Elements (CRE) small molecule antagonists, cell-based qHTS assay (AID 1963591; active = well fitted inhibition curve with a large enough effect in the signal ratio in the repeat runs, not every such curve was filed as active; the % refers to the signal ratio). The method, boiled down: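 Reporter line CRE-bla HEK 293T in dialyzed-FBS DMEM; cells preincubated 18 h, treated 3 h with compound plus NKH477 (0.25 uM final); LiveBLAzer FRET, 2 h RT.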
Assay [19] can be described thus: p53 small molecule agonists, cell-based qHTS assay (AID 1963582; active = well fitted activation curve with a large enough effect in the signal ratio in the repeat runs, not every such curve was filed as active; the % refers to the signal ratio). An outline of the steps: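 Measured: fluorescence from cleaved LiveBLAzer substrate. System: p53RE-bla cells, 16 h compound treatment at 37 C, 2 h substrate step at room temperature.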
The target in assay [20] is Beta-2 adrenergic receptor (Homo sapiens) (UniProt P07550). Description: Adrenergic beta2 receptor (ADRB2) small molecule agonists, cell-based qHTS assay (AID 1963593).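 Also: CHO cells stably overexpressing human ADRB2.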 The method, boiled down: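 CHO cells stably over-expressing ADRB2 were plated overnight at 37C, then dosed with compounds plus a stimulation mix containing 100uM IBMX and 25uM Ro-20-1724 for 0.5hr at room temperature. cAMP was measured by HTRF competition, 1hr.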
Chain of Beta-2 adrenergic receptor (Homo sapiens) (P07550 whole entry, looked up): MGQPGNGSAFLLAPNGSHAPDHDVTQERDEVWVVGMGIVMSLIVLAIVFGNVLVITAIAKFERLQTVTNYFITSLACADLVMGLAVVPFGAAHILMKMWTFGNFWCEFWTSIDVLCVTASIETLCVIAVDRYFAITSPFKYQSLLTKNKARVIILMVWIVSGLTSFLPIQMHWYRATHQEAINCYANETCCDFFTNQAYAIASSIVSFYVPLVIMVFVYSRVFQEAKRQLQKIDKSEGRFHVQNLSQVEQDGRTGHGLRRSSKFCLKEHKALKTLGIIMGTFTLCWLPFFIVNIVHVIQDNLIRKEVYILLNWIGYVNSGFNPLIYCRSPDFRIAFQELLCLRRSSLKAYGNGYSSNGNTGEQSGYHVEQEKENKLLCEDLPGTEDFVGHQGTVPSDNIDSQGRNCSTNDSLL

Chain of Gonadotropin-releasing hormone receptor (Homo sapiens) (P30968 whole entry, looked up): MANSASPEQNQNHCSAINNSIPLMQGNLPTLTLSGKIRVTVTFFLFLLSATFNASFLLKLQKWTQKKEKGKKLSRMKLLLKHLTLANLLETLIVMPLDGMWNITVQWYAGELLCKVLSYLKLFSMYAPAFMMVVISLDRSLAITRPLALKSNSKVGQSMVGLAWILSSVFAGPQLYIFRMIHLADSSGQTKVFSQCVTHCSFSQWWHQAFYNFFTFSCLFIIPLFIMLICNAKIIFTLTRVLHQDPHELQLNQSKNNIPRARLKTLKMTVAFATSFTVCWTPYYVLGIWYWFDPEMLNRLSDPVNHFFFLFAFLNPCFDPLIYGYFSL
Chain of D(2) dopamine receptor (Homo sapiens) (P14416 whole entry, looked up): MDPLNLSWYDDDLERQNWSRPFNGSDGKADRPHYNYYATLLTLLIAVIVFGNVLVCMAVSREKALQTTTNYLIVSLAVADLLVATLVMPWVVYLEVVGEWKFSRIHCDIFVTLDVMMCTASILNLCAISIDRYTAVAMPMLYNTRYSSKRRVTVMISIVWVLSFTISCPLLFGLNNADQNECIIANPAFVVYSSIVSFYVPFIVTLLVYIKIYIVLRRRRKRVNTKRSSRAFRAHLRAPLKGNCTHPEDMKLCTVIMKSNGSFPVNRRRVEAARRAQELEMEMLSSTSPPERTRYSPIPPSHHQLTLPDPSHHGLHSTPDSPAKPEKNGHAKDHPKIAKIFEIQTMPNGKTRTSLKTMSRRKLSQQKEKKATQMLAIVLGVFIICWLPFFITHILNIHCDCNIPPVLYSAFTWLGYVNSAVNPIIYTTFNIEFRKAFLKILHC
Chain of KiSS-1 receptor (Homo sapiens) (Q969F8 whole entry, looked up): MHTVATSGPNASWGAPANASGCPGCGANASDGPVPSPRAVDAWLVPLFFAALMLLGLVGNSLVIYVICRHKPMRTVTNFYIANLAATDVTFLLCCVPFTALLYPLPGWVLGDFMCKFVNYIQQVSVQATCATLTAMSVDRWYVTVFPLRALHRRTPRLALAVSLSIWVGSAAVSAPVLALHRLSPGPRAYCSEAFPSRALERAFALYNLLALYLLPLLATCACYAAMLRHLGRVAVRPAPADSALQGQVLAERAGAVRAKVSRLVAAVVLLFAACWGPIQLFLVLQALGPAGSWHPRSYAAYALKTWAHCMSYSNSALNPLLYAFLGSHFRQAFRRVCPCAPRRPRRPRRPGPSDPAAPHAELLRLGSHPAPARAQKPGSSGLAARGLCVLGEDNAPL
Chain of 5-hydroxytryptamine receptor 2A (Homo sapiens) (P28223 whole entry, looked up): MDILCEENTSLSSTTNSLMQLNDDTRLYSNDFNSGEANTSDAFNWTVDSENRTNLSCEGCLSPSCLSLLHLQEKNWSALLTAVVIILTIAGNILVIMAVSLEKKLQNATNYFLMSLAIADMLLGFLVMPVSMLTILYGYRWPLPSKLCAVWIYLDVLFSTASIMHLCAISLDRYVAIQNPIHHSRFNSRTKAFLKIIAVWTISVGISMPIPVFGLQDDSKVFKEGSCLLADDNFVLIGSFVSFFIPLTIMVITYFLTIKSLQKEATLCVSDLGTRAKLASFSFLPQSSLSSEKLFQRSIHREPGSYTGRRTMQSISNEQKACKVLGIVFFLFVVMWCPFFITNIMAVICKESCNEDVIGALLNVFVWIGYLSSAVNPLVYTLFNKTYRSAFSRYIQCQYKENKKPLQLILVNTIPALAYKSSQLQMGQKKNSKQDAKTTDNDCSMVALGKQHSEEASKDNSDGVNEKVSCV
Chain of Muscarinic acetylcholine receptor M1 (Homo sapiens) (P11229 whole entry, looked up): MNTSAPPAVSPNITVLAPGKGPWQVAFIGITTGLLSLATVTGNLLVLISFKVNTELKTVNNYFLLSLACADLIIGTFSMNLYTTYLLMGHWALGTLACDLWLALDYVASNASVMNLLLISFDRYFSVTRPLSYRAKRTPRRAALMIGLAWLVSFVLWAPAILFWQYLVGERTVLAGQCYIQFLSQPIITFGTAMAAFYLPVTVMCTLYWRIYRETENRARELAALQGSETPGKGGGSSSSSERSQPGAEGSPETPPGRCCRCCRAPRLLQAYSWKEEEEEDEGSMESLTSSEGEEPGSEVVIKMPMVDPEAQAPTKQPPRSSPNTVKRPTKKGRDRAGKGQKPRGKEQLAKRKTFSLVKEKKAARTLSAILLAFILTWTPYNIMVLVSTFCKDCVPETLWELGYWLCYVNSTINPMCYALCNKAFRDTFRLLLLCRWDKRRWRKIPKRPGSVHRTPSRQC

For `COCC(=O)O[C@]1(CCN(C)CCCc2nc3ccccc3[nH]2)CCc2cc(F)ccc2[C@@H]1C(C)C`, the Potency was 23.7 µM (active) in assay [1] and 5.16 µM (active) in assay [8]. For the same molecule, the Potency result in assay [2], in assay [3], in assay [4], in [5], in assay [6] and in assay [7] was “inactive” each time. In addition, the Potency entry in [9], in assay [10], in assay [11], in assay [12], in [13] and in assay [14] was “inactive” in each case.

Regarding `CC(=O)OCC(=O)[C@@]1(O)CC[C@H]2[C@@H]3CCC4=CC(=O)CC[C@]4(C)[C@H]3C(=O)C[C@@]21C`, the Potency result in assay [1], in assay [2], in [15], in assay [4], in [7] and in assay [16] was “inactive” throughout. In addition, the Potency entry in [17], in assay [18], in assay [12], in assay [13] and in assay [14] was “inactive” in each case.

As to `CCCCCCCCCOC(=O)CCCCC(=O)OCCCCCCC`, the Potency result in assay [1], in assay [2], in [3], in assay [4], in assay [5] and in [6] was “inactive” each time. Besides, the Potency entry in [7], in [16], in assay [19], in assay [8], in assay [10] and in [17] was “inactive” throughout. Besides, the Potency result in assay [18], in assay [20], in assay [13] and in [14] was “inactive” each time. For the same molecule, in [12], the Potency was 15.4 µM (active).

Consider `COc1cc(C(C)(C)C)c(O)c(C(C)(C)C)c1`, for which the Potency entry in assay [1], in assay [15], in assay [4], in assay [6], in [16] and in [8] was “inactive” each time. Besides, the Potency entry in assay [9], in assay [11], in [20], in assay [13] and in [14] was “inactive” in each case. Besides, the Potency in assay [2] was 48.6 µM (active).

Take `CCCC(=O)O[C@]1(C(=O)CO)CC[C@H]2[C@@H]3CCC4=CC(=O)CC[C@]4(C)[C@H]3[C@@H](O)C[C@@]21C`: the Potency entry in assay [1], in assay [2], in assay [15], in assay [4], in [6] and in [7] was “inactive” each time. For the same molecule, the Potency result in assay [16], in [8], in assay [9], in [11], in [17] and in [12] was “inactive” in each case. In addition, the Potency result in assay [13] and in [14] was “inactive” each time.

On to `Cc1cc(C)c(/C=C2\C(=O)Nc3ccccc32)[nH]1`, for which the Potency result in assay [1], in assay [2], in assay [3], in assay [4], in assay [5] and in [6] was “inactive” in each case. The Potency entry in assay [7], in assay [16], in assay [19], in [10], in assay [11] and in [13] was “inactive” in each case. Further, the Potency entry in assay [14] is “inactive”. In addition, the Potency in [9] is 21.3 µM (active).

Regarding `CCN(CC)CC1CCCCN1CC(=O)N1c2ccccc2C(=O)Nc2cccnc21` (stereo not drawn), the Potency entry in [1], in assay [2], in assay [15], in [6], in assay [7] and in assay [16] was “inactive” each time. Moreover, the Potency entry in [8], in assay [9], in [10], in assay [11], in [17] and in assay [18] was “inactive” in each case. The Potency entry in assay [12], in assay [20], in [13] and in [14] was “inactive” throughout.
